In all, about 290,000 compounds went through this assay and about 2,700 (0.93%) were called active. How the calls were made is not given here. The sample as a whole holds a higher share of actives than the screen did.
Target: Eukaryotic translation initiation factor 4H (Homo sapiens) (UniProt Q15056)
Experiment: eIF4H binding inhibition – biochemical, uHTS, fluorescence polarization, translation initiation inhibitor project, primary screen (AID 2012);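 further: calls also rest on retests at 20 µM and on dose response follow-up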
Conditions: eIF4H fluorescence polarization binding assay, stronger effect = higher value

| SMILES | inhibition (at 35 µM) | inhibition (confirmation average, at 20 µM) [%] |
| --- | --- | --- |
| CN(C(=O)c1ccno1)c1nnc(-c2cccnc2)s1 | -2.8% (inactive) |  |
| COc1cccc(NC(=O)C(=O)c2cn(CC(=O)N3CCOCC3)c3ccccc23)c1 | -12.2% (inactive) |  |
| CC(=O)N(CN1C(=O)C2C3C=CC(C3)C2C1=O)c1cccc(Cl)c1 (stereo not drawn) | -5.8% (active) | 61.4 |
| COc1cccc(OC)c1C(=O)Nc1c(C(=O)N2CCN(c3ccccn3)CC2)oc2ccccc12 | -10.2% (inactive) |  |
| CC(C)n1c(COc2ccccc2)nc2ccccc21 | -1.5% (inactive) |  |
| Cc1ccc(S(=O)(=O)N(CC(=O)Nc2cccnc2)c2ccc(Br)cc2)cc1 | 2% (inactive) |  |
| Cc1c(C)c2ccc(OCC(=O)N3CCC(C(=O)O)CC3)c(C)c2oc1=O | -4% (inactive) |  |
| CCOC(=O)c1sc2nc(CSc3ccccc3)[nH]c(=O)c2c1C | 2.6% (inactive) |  |
| O=C(NC1CCCC1)C(c1ccc(Cl)cc1)N(C(=O)c1csnn1)C1CC1 (stereo not drawn) | -6.1% (inactive) |  |
| CC(C)OC(=O)c1ccc(COc2ccc3ccc(=O)oc3c2)o1 | 1.1% (inactive) |  |
| COc1ccccc1NC(=O)N1CCCC1C(=O)NCc1cccs1 (stereo not drawn) | -15.4% (inactive) |  |
| CCN(CC(=O)Nc1ccc(C)c(S(=O)(=O)N(C)C)c1)Cc1ccccc1 | 6.5% (inactive) |  |
| Cc1ccc(NC(=O)C2CCN(S(=O)(=O)c3ccc4c(c3)NC(=O)CO4)CC2)cc1C | -7.3% (inactive) |  |
| Cc1cccnc1NC(=O)Cn1c(=O)oc2ccccc21 | 4.8% (inactive) |  |
| O=C(NCCCn1ccnc1)/C(=C\c1ccccc1F)NC(=O)c1ccccc1 | -6.4% (inactive) |  |
| CN1CCN(C(=O)C(=O)c2cn(CC(=O)N3CCCC3)c3ccccc23)CC1 | -7.2% (inactive) |  |
| CCc1ccc(Nc2ncc3c(n2)CC(c2ccco2)CC3=O)cc1 (stereo not drawn) | -4% (inactive) |  |
| CCOC(=O)N1CCN(C(=O)COc2ccc(Br)cc2)CC1 | 5.2% (inactive) |  |
| CCOc1ccc(N(C)S(=O)(=O)c2cnc[nH]2)cc1 | -1% (inactive) |  |
| FC(F)(F)C1CCCN(c2nsc3ccccc23)C1 (stereo not drawn) | -3.8% (inactive) |  |
| O=C(O)CCC(=O)Nc1ccc(OCC2CCCO2)cc1 (stereo not drawn) | 2.6% (inactive) |  |
| COc1cc([C@H](Cc2ccccc2)NC(C)=O)oc(=O)c1 | 100% (active) |  |
| CN1CCCC(OC(=O)COc2ccc(Br)cc2)C1 (stereo not drawn) | 99.9% (active) | 84.2 |
| O=S(=O)(c1ccc(Cl)cc1)c1nc(-c2ccccc2F)oc1NCCN1CCOCC1 | -7.4% (inactive) |  |

| SMILES | inhibition (at 35 µM) | inhibition (confirmation average, at 20 µM) [%] |
| --- | --- | --- |
| CS(=O)(=O)c1ccc2c(c1)SC1=NC(=O)/C(=C/c3ccco3)C(=N)N12 | 93.9% (active) |  |
| O=C(CC1CCCCC1)NCc1ccco1 | -6.2% (inactive) |  |
| CCOc1ccc(N(CC(=O)NCCOc2ccccc2OC)S(=O)(=O)c2ccccc2)cc1 | -3.8% (inactive) |  |
| CCOc1cc(/C=C2\SC(N3CCCC(C)C3)=NC2=O)ccc1O (stereo not drawn) | 1.3% (inactive) |  |
| COc1ccccc1C(=O)COC(=O)CNS(=O)(=O)c1ccc(NC(C)=O)cc1 | -9.9% (inactive) |  |
| Cc1cccc(NS(=O)(=O)c2ccc(C(=O)NCC(C)(C)N3CCOCC3)cc2)c1C | -0.1% (inactive) |  |
| CCC(C(=O)NC1CCCC1)N(C(=O)Cn1nnc(-c2ccc(C)o2)n1)c1ccc(OC)c(OC)c1 (stereo not drawn) | 5.7% (inactive) |  |
| CS(=O)(=O)c1sc2nc(-c3ccccc3)cc(-c3ccccc3)c2c1N | 98.5% (active) |  |
| CCOc1ccc(-n2cnnn2)cc1S(=O)(=O)N1CCC(C)CC1C (stereo not drawn) | 3.6% (active) | 90.8 |
| O=C(/C=C/c1ccc2c(c1)OCO2)NCc1ccc(F)cc1 | 4.7% (inactive) |  |
| COc1ccc(N2C(=O)C3CCCN3C2c2cccc(OC)c2)cc1 (stereo not drawn) | -6.3% (inactive) |  |
| O=C(CN1CCC(NC(=O)Nc2ccccc2)CC1)Nc1cccc([N+](=O)[O-])c1 | -3.5% (inactive) |  |
| CCOc1ccc(NC(=O)CC(Cc2ccc(Cl)cc2)C(=O)O)cc1 (stereo not drawn) | -6.5% (inactive) |  |
| COc1ccc(CNS(=O)(=O)c2ccc(-c3cnc(C4CC4)o3)cc2)cc1 | -9.2% (inactive) |  |
| CCOc1ccc(OCC(=O)Nc2c3c(nn2C(C)(C)C)CS(=O)(=O)C3)cc1 | -13.7% (inactive) |  |
| COc1cccc(/C=N/NC(=O)CNC(=O)c2ccc(S(=O)(=O)N3CCOCC3)cc2)c1OC | 7.4% (inactive) |  |
| O=C(c1cc(=O)c2ccccc2o1)N1CCN(c2ccccc2)CC1 | 1.2% (inactive) |  |
| COC(=O)[C@H](Cc1ccccc1)NC(=O)Nc1ccc(OC)cc1 | 2.4% (inactive) |  |
| COc1ccc(Nc2ncnc3ccc(Br)cc23)c(OC)c1 | -9.9% (inactive) |  |
| O=C(COC(=O)c1cnc(Cl)c(Cl)c1)NCc1ccco1 | -1.2% (inactive) |  |
| COc1ccc(-c2nn(-c3ccccc3)cc2/C=C2/SC(=S)N(CCCC(=O)O)C2=O)c(C)c1 | 15.2% (inactive) |  |
| COc1ccc(-c2csc(Nc3ccc(O)cc3)n2)cc1 | 9.7% (inactive) |  |
| COc1ccc(NC2=CC(=S)NC(C)(C)C2)cc1 | 67.8% (active) | 62.7 |
| Cc1ccc(CNC(=O)CCN2C(=O)[C@@H]3Cc4ccccc4CN3C2=O)cc1 | -3.4% (inactive) |  |

| SMILES | inhibition (at 35 µM) | inhibition (confirmation average, at 20 µM) [%] |
| --- | --- | --- |
| Cc1ccccc1C(=O)NC(=S)NC1CC1 | -17.7% (inactive) |  |
| CCC1S/C(=N/N=C/c2ccco2)NC1=O (stereo not drawn) | 9.4% (inactive) |  |
| O=C(CCN1C(=O)c2ccccc2C1=O)Nc1cccc(F)c1 | 0.6% (inactive) |  |
| Cc1cc(C)n2nc(SCC(N)=O)nc2n1 | -5.6% (active) | 113 |
| Fc1cccc(Cl)c1CSc1ccc(-c2ccco2)nn1 | 49.1% (inactive) |  |
| CC(C(=O)Nc1ccc(O)c(C(=O)O)c1)N1C(=O)/C(=C/c2cccs2)SC1=S (stereo not drawn) | -4.3% (inactive) |  |
| CCOc1ccccc1/C=c1\sc2nc(-c3ccco3)nn2c1=O | 81.8% (active) |  |
| O=C(Nc1ncc2c(n1)CC(c1ccco1)CC2=O)c1ccc(Cl)cc1 (stereo not drawn) | 83.6% (active) |  |
| COc1ccc(-c2nonc2NC(=O)c2oc3ccc(F)cc3c2C)cc1OC | -3.8% (inactive) |  |
| CCC(CC)C(=O)N1CCN(c2cccc(C)c2C)CC1 | -9.8% (inactive) |  |
| COc1ccc(NC(=O)CCN2C(=O)/C(=C/c3ccc4c(c3)OCO4)SC2=S)cc1 | 5.7% (inactive) |  |
| Clc1ccccc1CSc1nnc(-c2ccco2)c(-c2ccco2)n1 | 96.6% (active) | 94.4 |
| O=C(O)CCCC(=O)N1N=C(c2ccco2)CC1c1ccco1 (stereo not drawn) | 7.4% (inactive) |  |
| NC(=O)c1c(NC(=O)CSc2nnc(-c3ccco3)n2N)sc2c1CCCC2 | 65.9% (active) | 96.5 |
| Cc1ccccc1CN1CCNC(=O)C1CC(=O)NCCC1=CCCCC1 (stereo not drawn) | 5.3% (inactive) |  |
| C#CCOc1ccccc1/C=C1/C(=O)ON=C1C | -20.1% (inactive) |  |
| O=[N+]([O-])c1cc(Cl)cc(/C=N/NC(=S)Nc2cc(S(=O)(=O)N3CCOCC3)ccc2Cl)c1O | 89.6% (active) |  |
| COc1cccc(S(=O)(=O)NCc2ccc(C(=O)NCc3ccccn3)cc2)c1 | -1% (inactive) |  |
| Fc1ccccc1CNC(=S)Nc1ccc(Cl)cc1 | 0.6% (active) | 106 |
| Cc1ccc(-n2ncc3c2CC(C)(C)CC3NC(=O)Cc2c(C)noc2C)cc1 (stereo not drawn) | 5.3% (inactive) |  |
| CC(=O)N1CCN(c2ccccc2NC(=S)NC(=O)c2cc3ccccc3o2)CC1 | -11.7% (inactive) |  |
| COCCN1C=C2C(=O)C(C)(OC(=O)C3CCCC3)C(=O)C=C2C=C1c1ccsc1 (stereo not drawn) | 98.2% (active) |  |
| O=c1nc2s/c(=C\c3ccco3)c(=O)n2nc1Cc1ccccc1 | 96.4% (active) |  |
| O=C(Nc1ccc(Cl)cc1)c1cccc(OC(=S)N2CCOCC2)c1 | -8.8% (inactive) |  |

| SMILES | inhibition (at 35 µM) | inhibition (confirmation average, at 20 µM) [%] |
| --- | --- | --- |
| O=S(=O)(c1ccc(Br)cc1)c1nc(-c2ccccc2)oc1N1CCOCC1 | -5.9% (inactive) |  |
| Cc1cc(/C=C2\SC(=Nc3ccc(N4CCOCC4)cc3)N(C)C2=O)c(C)n1-c1cccnc1 | 2.5% (inactive) |  |
| O=C(Nc1ccccc1)/C(=C\c1ccco1)NC(=O)c1ccco1 | 26.2% (inactive) |  |
| Cc1cc2occ(CC(=O)NNC(=O)c3ccccc3F)c2cc1C | -3% (inactive) |  |
| COc1cc(C(=O)N2CCN(C)CC2)cc(OC)c1OC | -6.9% (inactive) |  |
| Cc1nc2ccccc2c(=O)n1Cc1ccc([N+](=O)[O-])cc1 | -6.2% (inactive) |  |
| NS(=O)(=O)c1ccc(CCNC(=O)Nc2ccc(Cl)cc2)cc1 | -4.8% (inactive) |  |
| COc1ccccc1OCc1ccc(C(=O)N2CCN(C)CC2)o1 | 0.9% (inactive) |  |
| COc1ccc(Nc2cc(Cl)ccc2C(=O)O)cn1 | 96.9% (active) | 74 |
| O=C(OCc1cc(Cl)ccc1OC(F)F)c1cccnc1 | 54.6% (active) | 83.8 |
| COc1ccccc1NC(=O)CCC(=O)OC(C)C(=O)c1ccccc1 (stereo not drawn) | 1.3% (inactive) |  |
| Cc1ccc(CNC(=O)C(=O)c2cn(CC(=O)N3CCOCC3)c3ccccc23)cc1 | -6.1% (inactive) |  |
| CN(CC1CCCN(CCc2cccc(C(F)(F)F)c2)C1)C(=O)c1ccc2nc[nH]c2c1 (stereo not drawn) | -2% (inactive) |  |
| CCN(CC)S(=O)(=O)c1ccc(N2CC(C(=O)NCc3cccnc3)CC2=O)cc1 (stereo not drawn) | -0.4% (inactive) |  |
| COc1ccc(-c2csc(NC3OC(=O)c4ccccc43)n2)cc1 (stereo not drawn) | 2.1% (inactive) |  |
| Cc1ccc(N2C(=O)C3C4C=CC(CC4)C3C2=O)cc1Br (stereo not drawn) | -2.9% (inactive) |  |
| Oc1cccc(/C=N/Nc2ccc(Cl)nn2)c1O | 24.2% (inactive) |  |
| O=c1[nH]c(/C=C\c2cccc(C(F)(F)F)c2)nc(O)c1[N+](=O)[O-] | 3.5% (inactive) |  |
| Cc1ccc(OCC(=O)Nc2ccc(C(=O)O)cc2NC(=O)COc2ccc(C)c(C)c2)cc1C | 4.8% (inactive) |  |
| Cc1cc(=O)n2[nH]c(-c3cccc(Cl)c3)cc2n1 | -7.1% (inactive) |  |
| CCOC(=O)c1c(S(=O)(=O)NCC(=O)Nc2ccc(C)cc2)c(C)n(C)c1C | -0.1% (inactive) |  |
